Screening results as filed in PubChem.
ALR inh: inhibitors of human ALR sulfhydryl oxidase, primary screen, biochemical, H2O2 detection, HRP-luminol luminescence, single point; purified ALR, DTT oxidation; inhibition, % (test concentration not listed); actives 3.8% (n = 290,000); AID 485317, 2010;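 active = mean replicate inhibition above about 79%, with every replicate also reaching it, limit read from the data; inconclusive = only one of the two criteria met; inactive = mean below limit and not every replicate reaching it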
Target sequence (P55789 whole entry, looked up): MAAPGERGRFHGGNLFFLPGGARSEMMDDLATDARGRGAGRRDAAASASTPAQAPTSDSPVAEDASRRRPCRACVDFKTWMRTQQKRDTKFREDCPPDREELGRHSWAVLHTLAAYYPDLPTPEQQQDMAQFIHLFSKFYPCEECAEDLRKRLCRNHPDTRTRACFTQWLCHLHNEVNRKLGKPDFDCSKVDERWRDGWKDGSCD
CASP6 VEID inh: human caspase-6 inhibitors, primary screen, biochemical, VEID-R110 fluorescence, single point, set 2 | P55212 | purified caspase-6, Z-VEID-R110 cleavage fluorescence | inhibition, % at 12.5 µM | actives 0.53% (n = 350,000);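 active = mean inhibition across replicates at least about 35%, with every replicate also reaching that limit, limit read from the data; inconclusive = only one of the two criteria met; inactive = neither criterion met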
Target sequence (P55212 24-179 limits assumed): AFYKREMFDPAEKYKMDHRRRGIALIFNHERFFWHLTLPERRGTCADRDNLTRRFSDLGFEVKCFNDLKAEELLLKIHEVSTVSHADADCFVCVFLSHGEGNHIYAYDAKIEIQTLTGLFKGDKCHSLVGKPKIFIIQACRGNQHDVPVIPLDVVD
Target sequence (P55212 194-293 limits assumed): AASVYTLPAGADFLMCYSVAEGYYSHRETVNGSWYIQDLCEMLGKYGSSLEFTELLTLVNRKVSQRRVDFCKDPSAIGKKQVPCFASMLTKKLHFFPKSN
NSD2 inh: NSD2 histone methyltransferase inhibitors, primary screen, biochemical, AlphaScreen, single concentration, set 2; actives 0.54% (n = 310,000); inhibition, % at 12.5 µM; Histone-lysine N-methyltransferase NSD2 (Homo sapiens), O96028; NSD2 peptide methylation, 120 min; in the data active = inhibition above about 50%
Mot1-301 SUMO: yeast Mot1-301 growth rescue at high temperature, primary screen, SUMOylation pathway inhibitor project, S. cerevisiae, ATP luminescence, 38.5C. S. cerevisiae Mot1-301 growth rescue; percent above DMSO median, 100 means doubled. actives 1% (n = 320,000). growth rescue, % at 18.8 µM. AID 2716, 2010;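 active = every valid replicate shows activation above 250% relative to neutral control wells; inactive = the rest, any valid replicate at or below 250%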
N-glyco inh: increase of ERlucT glycosylation luciferase signal, primary screen, N-linked glycosylation inhibitor project, D54 ERlucT cells, luminescence, set 2; reporter increase, % at 12.5 µM; D54 ERlucT glycosylation luciferase reporter, 24 h; percent of 100 nM tunicamycin response; actives 0.23% (n = 360,000); AID 588692, 2011;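 active = mean luciferase reporter signal, scaled so untreated is 0 and the glycosylation-blocking control 100, at or above a set limit in every replicate; inconclusive = mean reaches the limit but not every replicate does; inactive = mean below the limit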;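 also: luciferase carries N-glycosylation sites so blocking glycosylation raises the light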
CDK5 p35 inh: inhibitors of human CDK5/p35 kinase, primary screen, biochemical, single concentration. inhibition, % at 10 µM. Recombinant CDK5/p35, ADP-Glo luminescence, 60 min. Cyclin-dependent kinase 5 (Homo sapiens) + Cyclin-dependent kinase 5 activator 1 (Homo …. actives 0.01% (n = 330,000). AID 488839, 2010;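 active = highest replicate inhibition of at least 50% and at least 75% of replicates reaching 50%; inconclusive = only one of the two criteria met; inactive = both criteria failed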
Alpha artifact: AlphaScreen signal interference with preloaded methylated product, dose response, artefact control for NSD2 inhibitor project, biochemical, cherry-picked samples | actives 9.4% (n = 1,500) | AC35, µM (top dose mostly 10 µM) | AlphaScreen artifact counterscreen, preloaded methylated H4 peptide | shares compounds with NSD2 inh; call rule not given here
A number is an active result; - = inactive; ? = inconclusive; . = no result given. Compounds with a hit are over-represented: about 3.9% of the library has one in this group of screens.

SMILES | ALR inh | CASP6 VEID inh | NSD2 inh | Mot1-301 SUMO | N-glyco inh | CDK5 p35 inh | Alpha artifact
CN1C[C@H]2[C@@H](c3ccccc31)[C@H](CO)N2C(=O)Nc1cccc(F)c1 | . | - | . | . | . | . | .
COc1ccc(/C(N)=N/OC(=O)c2ccco2)cc1OC | - | - | - | - | - | - | .
COc1ccc(N2C(=O)/C(=C\c3ccco3)N=C2SCC(=O)NC(C)(C)C)cc1Cl | . | - | - | . | - | - | .
Cc1ccc(S(=O)(=O)c2ccc(Cl)cc2)cc1S(=O)(=O)N1CCOCC1 | - | . | 116 | - | - | - | -
CCCN(CCC)CCCNC(=O)c1ccc(CS(=O)(=O)c2c(Cl)cccc2Cl)o1 | . | - | 62.9 | - | - | - | -
COc1ccc2c(c1)c1nc3ccccc3nc1n2CCn1c(=O)oc2ccccc21 | - | . | 58 | - | - | - | -
O=C(NC1(O)C(=O)c2ccccc2C1=O)c1ccccc1 | - | . | 109.6 | - | - | - | -
Cc1cccc(NC(=O)c2ccco2)c1C | - | - | - | - | - | - | .
CCCCn1c(NS(=O)(=O)c2ccccc2)c(S(=O)(=O)c2ccc(C)cc2)c2nc3ccccc3nc21 | - | 98 | 102 | - | - | - | -
Cc1ccc(NC(=O)CN(C)C(=O)Cc2ccc(Cl)c(Cl)c2)cc1 | . | - | - | - | - | - | .
O=C(c1coc(=O)c(Br)c1)N1CCCc2ccccc21 | ? | . | 52 | - | - | - | -
NC(=O)c1[nH]cnc1N=NN(CCO)Cc1ccccc1 | . | - | 68.7 | . | - | . | -
Cc1cc(C)cc(NC(=S)N(Cc2cccc(Br)c2)CC2CCC(C(=O)O)CC2)c1 (configuration not stated) | - | - | - | . | - | - | .
C/C(CC(=O)Nc1ccc2ccccc2c1)=N\NC(=O)c1ccc(O)c(O)c1 | 99 | - | 111 | - | - | - | -
COc1cccc(CNC(=O)CSc2nnc3c(n2)[nH]c2ccccc23)c1 | - | - | 56 | - | - | - | -
C[C@@H]1CN([C@@H](C)CO)C(=O)c2cccc(NC(=O)c3cnccn3)c2O[C@H]1CN(C)C(=O)Nc1cccc2ccccc12 | . | - | . | . | . | . | .
N#Cc1cc(-c2ccccc2)cnc1Sc1ccc(Cl)cc1 | - | . | 112 | . | - | - | -
COCCN1C(=O)c2ccc(C(=O)Nc3nccs3)cc2C1=O | - | . | - | - | - | - | .
O=C(C[C@H]1C[C@@H]2c3cc(NC(=O)C4CCOCC4)ccc3O[C@@H]2[C@H](CO)O1)NCCN1CCCCC1 | . | - | . | . | . | . | .
CCOC(=O)CSC1=C(C#N)C(c2ccc(C)s2)CC(=O)N1 (configuration not stated) | - | - | - | - | - | - | .
COc1ccc(S(=O)(=O)N[C@H]2CC[C@@H](CC(=O)N3CCN(c4ccccc4)CC3)O[C@@H]2CO)cc1 | . | - | . | . | . | . | .
COc1ccc(NC2CCCN(C(=O)C3=NNC(=O)CC3)C2)cc1 (configuration not stated) | . | - | - | . | - | . | .
CNCCC1Sc2ccccc2Oc2ccccc21 (configuration not stated) | - | - | 100 | - | - | - | -
Cn1c(N)c(C(=O)Nc2ccccc2)c(=O)[nH]c1=O | - | . | . | - | . | . | .
COc1cc(C(=O)NC(C)c2ccc3ccccc3c2)cc(Cl)c1O (configuration not stated) | - | - | 74.3 | - | - | - | -
SMILES | ALR inh | CASP6 VEID inh | NSD2 inh | Mot1-301 SUMO | N-glyco inh | CDK5 p35 inh | Alpha artifact
N#Cc1c(NC(=O)c2ccncc2)sc2c1CCC2 | - | - | 57 | - | - | - | -
C=CCN(CC=C)Cc1c(O)ccc2c1oc(=O)c1ccccc12 | - | . | 51 | - | - | - | -
COc1ccccc1NC1C=CS(=O)(=O)C1 (configuration not stated) | 76 | . | 97 | - | - | - | -
COc1cc(NC(C)CCCN)c2ncccc2c1Oc1ccccc1 (configuration not stated) | . | . | 63 | . | - | - | -
Cc1cc(Cl)cc(Br)c1OCCCN1C(=O)NC(C)(C)C1=O | - | . | 73 | - | - | - | -
O=C(CN1C(=O)/C(=C/c2ccco2)SC1=S)Nc1ccc(O)c(C(=O)O)c1 | - | - | 116 | - | - | - | -
COc1ccc2c3c([nH]c2c1)[C@H](CO)N(C(=O)C1CCCC1)CC31CN(Cc2nccs2)C1 | . | - | . | . | . | . | .
NC(=O)C1Cc2ccccc2CN1S(=O)(=O)c1ccc(Cl)s1 (configuration not stated) | - | - | 89 | - | - | - | -
C[C@H]1CN([C@@H](C)CO)C(=O)c2cc(NS(=O)(=O)c3ccc(F)cc3)ccc2O[C@H]1CN(C)C | . | - | . | . | . | . | .
C[C@@H]1CN([C@@H](C)CO)C(=O)c2cc(C#CC3CC3)cnc2O[C@H]1CN(C)C(=O)CC1CC1 | . | - | . | . | . | . | .
O=C(NCc1ccc(F)cc1)[C@H]1N[C@H]2c3ccc(-c4ccccc4)c(=O)n3C[C@H]2[C@@H]1CO | . | - | . | . | . | . | .
CCCCn1nnc(NC(=O)c2ccco2)n1 | - | . | 122.8 | - | - | - | -
O=C(NCc1ccco1)Nc1cccc([N+](=O)[O-])c1 | . | . | 52 | . | - | - | -
c1coc(-c2nnc(-c3ccco3)nn2)c1 | . | 89 | 140 | - | - | - | -
Cc1cc(C)c(NC(=O)CSc2nnc(CNC(=O)c3c(F)cccc3Cl)o2)c(C)c1 | - | - | - | - | - | - | .
CC1(C)Cc2ccccc2C2=NNC(=O)C2=N1 | 99 | - | 106 | - | - | - | -
O=C(C[C@H]1CC[C@H](NC(=O)CC2CC2)[C@H](CO)O1)NCc1ccc(Cl)cc1 | . | - | . | . | . | . | .
O=C(Nc1nnc(SCc2cccc3ccccc23)s1)C1COc2ccccc2O1 (configuration not stated) | . | - | 63.0 | - | - | - | -
Cc1cc(OCCn2nc(C(=O)O)c3ccccc3c2=O)ccc1C(C)C | . | - | 90 | . | - | - | -
Cc1ccc(S(=O)(=O)N2CCCC(N3CCOCC3)C2)cc1Cl (configuration not stated) | . | - | 53 | - | - | - | -
